Assay [1] deals with Rap guanine nucleotide exchange factor 3 (Homo sapiens) (UniProt O95398). Kind of assay: Confirmatory qHTS for agonist of cAMP-regulated guanine nucleotide exchange factor 3 (EPAC1) (AID 1645881).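 Further: EPAC1 catalysed release of BODIPY-GDP from Rap1B seen as fluorescence loss; 100% = effect of cAMP agonist control; nearly all actives have a fitted effect of over 75% in size.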
Assay [2] deals with Rap guanine nucleotide exchange factor 4 (Homo sapiens) (UniProt Q8WZA2). Kind of assay: Confirmatory qHTS for agonist of cAMP-regulated guanine nucleotide exchange factor 4 (EPAC2) (AID 1645884).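 Further: nucleotide exchange releases bodipy-GDP from Rap1 and this lowers its fluorescence; on the % scale 0 is the no-effect control and ±100 the full control effect; nearly all actives have a fitted effect of over 65% in size.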
Rap guanine nucleotide exchange factor 4 (Homo sapiens), sequence (Q8WZA2 whole entry, looked up): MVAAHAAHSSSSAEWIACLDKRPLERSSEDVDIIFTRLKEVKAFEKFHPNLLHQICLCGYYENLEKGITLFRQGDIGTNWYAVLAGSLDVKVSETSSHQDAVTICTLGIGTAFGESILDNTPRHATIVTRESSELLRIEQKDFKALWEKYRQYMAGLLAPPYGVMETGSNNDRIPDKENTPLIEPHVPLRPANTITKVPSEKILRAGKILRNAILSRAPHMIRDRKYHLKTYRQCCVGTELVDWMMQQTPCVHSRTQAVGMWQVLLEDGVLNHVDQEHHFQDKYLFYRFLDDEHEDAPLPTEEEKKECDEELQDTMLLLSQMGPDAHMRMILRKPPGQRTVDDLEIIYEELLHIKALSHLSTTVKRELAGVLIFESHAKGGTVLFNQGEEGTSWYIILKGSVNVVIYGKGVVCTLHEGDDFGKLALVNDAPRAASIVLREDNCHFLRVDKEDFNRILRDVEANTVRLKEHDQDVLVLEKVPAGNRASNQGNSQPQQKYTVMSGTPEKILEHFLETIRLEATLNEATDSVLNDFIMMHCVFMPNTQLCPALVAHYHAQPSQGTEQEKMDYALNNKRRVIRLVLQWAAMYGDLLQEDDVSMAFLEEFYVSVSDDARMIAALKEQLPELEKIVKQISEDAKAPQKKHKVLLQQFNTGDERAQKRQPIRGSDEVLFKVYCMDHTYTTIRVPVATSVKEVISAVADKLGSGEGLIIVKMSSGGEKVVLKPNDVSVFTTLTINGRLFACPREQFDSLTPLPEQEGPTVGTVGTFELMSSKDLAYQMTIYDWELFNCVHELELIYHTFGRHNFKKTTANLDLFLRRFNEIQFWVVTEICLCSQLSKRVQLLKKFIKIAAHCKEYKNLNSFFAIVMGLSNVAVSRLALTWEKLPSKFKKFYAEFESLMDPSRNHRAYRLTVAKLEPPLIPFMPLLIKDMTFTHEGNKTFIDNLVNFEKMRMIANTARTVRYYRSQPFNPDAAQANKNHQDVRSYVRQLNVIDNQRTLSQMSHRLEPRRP
The target is the same in assay [3]. The assay can be described thus: Confirmatory qHTS for antagonist of cAMP-regulated guanine nucleotide exchange factor 4 (EPAC2) (AID 1645885). Further: nearly all actives have a fitted effect of over 25% in size. Further: potency means the concentration at half of the fitted maximal effect. On activity change, negative = inhibition: on the % scale 0 is the no-effect control and ±100 the full control effect.
Assay [4] has as its target Rap guanine nucleotide exchange factor 3 (Homo sapiens) (UniProt O95398). Kind of assay: Counterscreen qHTS for antagonist of cAMP-regulated guanine nucleotide exchange factor 3 (EPAC1) (AID 1645888).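 Further: fluorescence loss as bound BODIPY-GDP is released from Rap1B; % of control where 0% means no effect.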 In short, it runs like this:
(§1)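 Measured: fluorescence of BODIPY-GDP bound to Rap1B, which falls as exchange proceeds. Conditions include 50 uM competing GDP, 5 and 30 min reads, and a later cAMP challenge for antagonist detection.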

Assay [5] has the same target. The assay can be described thus: Counterscreen qHTS for agonist of cAMP-regulated guanine nucleotide exchange factor 3 (EPAC1) (AID 1645889). Further: % of control where 0% means no effect; nearly all actives have a fitted effect of over 40% in size. In short, it runs like this: as §1

We go through 20 compounds from PubChem BioAssay (NCATS).

Results filed as inconclusive are left out. Values without a mark were called inactive. Active and inactive are the calls of the source. The call rests on the fitted dose curve; in most records, active means well fitted curve in the direction sought with a large enough effect; inconclusive means small, poorly fitted or top-dose-only effect, or another doubt; inactive means no such curve, though single readings can be large; an effect the other way counts as inactive or inconclusive.

Rap guanine nucleotide exchange factor 3 (Homo sapiens), sequence (O95398 whole entry, looked up): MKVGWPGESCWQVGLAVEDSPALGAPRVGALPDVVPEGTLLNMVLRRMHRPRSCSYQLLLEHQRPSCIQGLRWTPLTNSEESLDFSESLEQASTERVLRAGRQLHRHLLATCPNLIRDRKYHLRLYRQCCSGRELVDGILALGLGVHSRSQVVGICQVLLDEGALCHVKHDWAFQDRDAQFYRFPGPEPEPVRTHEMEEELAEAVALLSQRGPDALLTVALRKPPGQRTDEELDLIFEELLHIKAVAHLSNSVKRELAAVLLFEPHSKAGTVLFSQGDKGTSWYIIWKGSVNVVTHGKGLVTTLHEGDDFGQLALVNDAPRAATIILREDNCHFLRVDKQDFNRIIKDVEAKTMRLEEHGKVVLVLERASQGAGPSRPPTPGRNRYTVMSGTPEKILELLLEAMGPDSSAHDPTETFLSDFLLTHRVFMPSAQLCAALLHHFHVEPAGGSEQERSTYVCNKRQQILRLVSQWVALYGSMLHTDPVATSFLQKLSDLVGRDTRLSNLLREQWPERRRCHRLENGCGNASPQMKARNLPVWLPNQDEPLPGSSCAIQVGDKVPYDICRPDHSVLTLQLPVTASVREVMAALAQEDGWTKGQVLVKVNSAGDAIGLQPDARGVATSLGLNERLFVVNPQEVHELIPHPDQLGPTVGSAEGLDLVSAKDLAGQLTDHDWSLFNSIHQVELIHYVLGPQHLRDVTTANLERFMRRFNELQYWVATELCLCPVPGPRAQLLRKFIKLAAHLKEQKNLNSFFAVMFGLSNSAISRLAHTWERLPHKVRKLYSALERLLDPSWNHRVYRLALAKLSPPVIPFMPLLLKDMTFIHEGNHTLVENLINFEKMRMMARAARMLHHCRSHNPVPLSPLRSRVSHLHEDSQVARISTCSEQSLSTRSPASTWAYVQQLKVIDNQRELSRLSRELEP

Turning to `NNc1cccc(C=Cc2ccccc2)cc1=O`, the Potency result in assay [1] and in assay [3] was “inactive” throughout. Moreover, the activation in assay [2] was 0.393% [at 17.1 µM, percent relative to cAMP agonist control]; in assay [5], 27.5% [at 30.8 µM]. Also, the activity change, negative = inhibition in assay [4] was -9.39% [at 30.8 µM].

In the case of `CC1(Cc2ccccc2Cl)C(=O)Nc2c(Cl)cccc21` (stereo not given), the Potency result in assay [1] and in assay [3] was “inactive” in each case. In addition, the activation in assay [2] is 10% [at 17.1 µM, percent relative to cAMP agonist control]; in assay [5] it was 5.68% [at 30.8 µM]. For the same compound, in assay [4], the activity change, negative = inhibition is -23.5% [at 30.8 µM].

For the compound `Cc1cc(C2(c3ccc(O)c(C)c3)C(=O)N(C)c3ccc(Br)cc32)ccc1O`, the Potency entry in assay [1] and in assay [3] was “inactive” each time. Further, the activation is 5.15% [at 17.1 µM, percent relative to cAMP agonist control] in assay [2] and 17.4% [at 30.8 µM] in assay [5]. The activity change, negative = inhibition in assay [4] is -4.41% [at 30.8 µM].

As to `CCCCOc1cccc(C2C(C(=O)c3ccc(C)o3)=C(O)C(=O)N2c2nnc(C)s2)c1` (stereo not given), the Potency result in assay [1], in assay [2], in assay [3], in assay [4] and in assay [5] was “inactive” throughout.

On to `Cc1c(C(=O)OCC(C)C)[nH]c2c1C(=O)CC(c1ccco1)C2` (stereo not given), for which the Potency result in assay [1], in assay [2], in assay [3], in assay [4] and in assay [5] was “inactive” each time.

With `Cc1ccc(C)c(Cn2nc(-c3cc(C)ccc3C)ccc2=O)c1`, the Potency entry in assay [1], in assay [2], in assay [3], in assay [4] and in assay [5] was “inactive” each time.

As for `N#Cc1c(-c2cccs2)nc(SCc2ccc(Cl)cc2)[nH]c1=O`, the Potency result in assay [1], in assay [2], in assay [3], in assay [4] and in assay [5] was “inactive” each time.

With `CC(C)c1ccc(C2=CC(c3cccc(Cl)c3)n3ncnc3N2)cc1` (stereo not given), the Potency result in assay [1], in assay [2], in assay [4] and in assay [5] was “inactive” throughout. Further, the outcome in assay [3] was “inactive [at 12.7 µM]”.

As to `O=C(Nc1cccnc1)c1c(O)c2cccc3c2n(c1=O)CC3`, the Potency result in assay [1] and in assay [3] was “inactive” in each case. The activation is 9.2% [at 17.1 µM, percent relative to cAMP agonist control] in assay [2] and 22.3% [at 30.8 µM] in assay [5]. Also, the activity change, negative = inhibition in assay [4] was -2.81% [at 30.8 µM].

For `CCc1cc(-c2n[nH]c(C)c2-c2nc(C)cs2)c(O)cc1OC`, the Potency entry in assay [1] and in assay [3] was “inactive” each time. Further, the activation in assay [2] was 5.22% [at 17.1 µM, percent relative to cAMP agonist control]; in assay [5] it was 34.8% [at 30.8 µM]. For the same compound, in assay [4], the activity change, negative = inhibition was -17% [at 30.8 µM].

For the compound `Cc1ccc(S(=O)(=O)NC(=O)c2ccc(-c3ccc(C)c4ccccc34)o2)cc1`, the Potency entry in assay [1], in assay [2], in assay [3], in assay [4] and in assay [5] was “inactive” in each case.

Consider `O=C(O)C(Cc1c[nH]c2ccccc12)NS(=O)(=O)c1ccc(Cl)c(C(F)(F)F)c1` (stereo not given), for which the Potency result in assay [1] and in assay [3] was “inactive” in each case. Moreover, the activation in assay [2] was -2.68% [at 17.1 µM, percent relative to cAMP agonist control]; in assay [5], 21.8% [at 30.8 µM]. Moreover, the activity change, negative = inhibition in assay [4] was -4.37% [at 30.8 µM].

Regarding `CC(C)(C)c1ccc(C(=O)N/C(=C\c2cccc([N+](=O)[O-])c2)C(=O)Nc2cccc(C(=O)O)c2)cc1`, the Potency result in assay [1] and in assay [3] was “inactive” in each case. Moreover, the activation is 8.06% [at 17.1 µM, percent relative to cAMP agonist control] in assay [2] and 22.2% [at 30.8 µM] in assay [5]. Further, the activity change, negative = inhibition in assay [4] was -17.2% [at 30.8 µM].

With `CCCCn1c(N)c(N(CCC(C)C)C(=O)c2ccc(COc3ccccc3)o2)c(=O)[nH]c1=O`, the Potency entry in assay [1] and in assay [3] was “inactive” throughout. Besides, the activation in assay [2] was 1.71% [at 17.1 µM, percent relative to cAMP agonist control]; in assay [5] it was 7.33% [at 30.8 µM]. The activity change, negative = inhibition in assay [4] was 1.42% [at 30.8 µM].

For the compound `O=C(O)c1ccccc1NC(c1ccccc1)c1ccc(Cl)cc1` (stereo not given), the Potency result in assay [1], in assay [2], in assay [3], in assay [4] and in assay [5] was “inactive” throughout.

With `CC(C)(C)n1nc(Cc2cccc3ccccc23)c(C#N)c1N`, the Potency entry in assay [1], in assay [2], in assay [3], in assay [4] and in assay [5] was “inactive” throughout.

Turning to `COc1ccc2[nH]cc(S(=O)(=O)c3ccc(C)cc3)c2c1`, the Potency entry in assay [1], in assay [2], in assay [4] and in assay [5] was “inactive” in each case. Also, in assay [3], the Potency is 21.3 µM (active).

For the compound `N#Cc1c(-c2ccccc2)c(C#N)c2nc3ccccc3n2c1N`, the Potency entry in assay [1], in assay [2], in assay [4] and in assay [5] was “inactive” in each case. For the same compound, the Potency in assay [3] is 84.9 µM (active).

Take `Cc1cccc(C)c1-n1cccc1/C=C1\SC(=S)N(c2cccc(C(=O)O)c2)C1=O`: the Potency entry in assay [1], in assay [2], in assay [3], in assay [4] and in assay [5] was “inactive” each time.

For the compound `CCN=C1S/C(=C\c2ccc(-c3cccc(C(=O)O)c3)o2)C(=O)N1CC`, the Potency result in assay [1], in assay [2], in assay [3], in assay [4] and in assay [5] was “inactive” each time.
